This passage reports inhibition results from PubChem BioAssay AID1565 (Sanford-Burnham Center for Chemical Genomics, 2009).

The structures appear in SMILES notation. The whole screen tested about 290,000 compounds, of which about 3,200 (1.1%) were called active. The sample holds actives, similar compounds and a random draw of the others, so the mix is not that of the screen. A number with no mark means an inactive call. Rule as the data show it: active = inhibition above about 60%; inactive = the rest.

Phosphoethanolamine/phosphocholine phosphatase (Homo sapiens), sequence (Q8TCT1 whole entry, looked up): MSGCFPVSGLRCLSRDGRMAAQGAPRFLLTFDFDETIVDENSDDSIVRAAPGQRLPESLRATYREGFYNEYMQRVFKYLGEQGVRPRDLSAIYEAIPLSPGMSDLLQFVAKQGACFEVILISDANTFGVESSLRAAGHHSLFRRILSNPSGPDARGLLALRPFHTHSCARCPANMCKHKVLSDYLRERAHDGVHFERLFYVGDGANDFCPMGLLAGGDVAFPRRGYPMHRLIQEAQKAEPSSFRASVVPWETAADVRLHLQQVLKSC

This test addresses Phosphoethanolamine/phosphocholine phosphatase (Homo sapiens) (UniProt Q8TCT1). Description: PubChem AID 1565. The note with it: recombinant PHOSPHO1, absorbance phosphatase assay; at 13.3 µM; active compounds read high.
On to `COc1ccc(/C=N/NC(=O)C2CC2)c(OC)c1OC`, for which the inhibition – broadly, the change of the read-out against control, counted positive when it falls – was 21.2%.
Turning to `Cc1ccc(Nc2nc(-c3sc(NC(=O)c4ccccc4)nc3C)cs2)cc1`, the inhibition was 37.9%.
In the case of `COc1ccc(Cl)cc1NC(=O)CN(C)C(=O)CCCc1c[nH]c2ccccc12`, the inhibition was 9.8%.
The figure for `CCCc1c(C(=O)Nc2ccc(F)cc2)cnn1-c1ccccc1` is 41.2%.
With `CC1=C/C(=N\OS(=O)(=O)c2ccccc2)C=CC1=O`, the inhibition was -13.3%.
Take `Cc1cc(NC(=O)c2ccccc2C)no1`: the inhibition is 19.1%.
As to `NC(=O)c1c(NC(=O)CSc2nc(N)cc(=O)[nH]2)sc2c1CCCC2`, the inhibition is 12.9%.
Consider `COCCCn1c(SCC(=O)Nc2ccccc2)nnc1-c1ccncc1`, for which the inhibition is -12.8%.
Consider `CC(=O)c1ccc(OCCN2CCOCC2)cc1`, for which the inhibition is -11.5%.
Turning to `O=C(N/N=C/c1ccccn1)c1cccc(NC(=O)c2ccc(Cl)cc2)c1`, the inhibition is 41.5%.
In the case of `Cc1cc2ccccc2n2c(SCC(=O)N3CCN(C(=O)c4ccco4)CC3)nnc12` it was 3.7%; in that of `O=C(OCCN1C(=O)c2ccccc2C1=O)Oc1ccccc1`, 22.3%; in that of `COc1cc(/C=C2\SC(=S)N(Nc3ncc(C(F)(F)F)cc3Cl)C2=O)cc(OC)c1OC`, 71.2% (active).
As to `N=c1c2c3c(sc2ncn1N)CCCC3`, the inhibition was 24.8%.
Turning to `O=C(CN1CCN(C(=O)C2CCCO2)CC1)Nc1c(Cl)cccc1Cl` (stereo not drawn), the inhibition is 26.3%.
The figure for `CCC(C)c1ccccc1NC(=O)CN(C)CC(=O)Nc1ccccc1SC` (stereo not drawn) is 7%; for `CCn1cc(CCC(=O)NCc2ccc(F)cc2)c2ccccc21` it is 38.1%; for `Cc1cccc(-n2c(N)c(C(=O)N3CCN(C)CC3)sc2=S)c1` it is 83.6% (active).
On to `O=C1/C(=C/c2ccc(F)cc2)SC(=S)N1CCCC(=O)N1CCCCC1CCO` (stereo not drawn), for which the inhibition was 38.5%.
The figure for `O=C(Cn1c(NCCO)nc2ccccc21)c1ccc(Cl)cc1Cl` is 23.3%; for `COc1cc(-c2n[nH]c(=S)n2Cc2ccccc2)cc(OC)c1OC` it is -91.1%.
Regarding `Cc1ccccc1Cn1c2ccccc2c2cnn(CC(=O)NCc3ccco3)c(=O)c21`, the inhibition was 60.8% (active).
Take `CCc1ccc(/C=N/NC(=O)c2nnn(-c3nonc3N)c2CN2CCc3ccccc32)cc1`: the inhibition is 23.3%.
In the case of `O=S(=O)(/C=C/c1ccccc1)N1CCNCC1` it was 37%.
The figure for `NC(=O)c1c(NC(=O)CSc2nnc(-c3ccco3)n2N)sc2c1CCCC2` is 103% (active).
The figure for `CCCNC(=O)C(=O)Nc1cc2c3c(c1)CCC(=O)N3CCC2` is 54.7%; for `Cc1nc([N+](=O)[O-])nn1C12CC3CC(CC(Br)(C3)C1)C2` it is 93% (active).
`COc1ccccc1C(=O)OCC(=O)NCCNC(=O)COC(=O)c1ccccc1OC`: the inhibition is 70.6% (active).
